Data as given in PubChem BioAssay AID624287 (National Center for Advancing Translational Sciences (NCATS), 2012).
In all, about 340,000 compounds went through this assay and about 420 (0.12%) were called active. Another 10% or so got no clear call; they are omitted. The call rests on the fitted dose curve; in most records, active means well fitted activation curve with a large enough effect; inconclusive means small, poorly fitted or top-dose-only effect, or another doubt; inactive means no such curve, though single readings can be large or run the other way; cell line not stated here. For the sample, actives were picked, then their nearest neighbours and some compounds at random.

assay: qHTS for Agonist of gsp, the Etiologic Mutation Responsible for Fibrous Dysplasia/McCune-Albright Syndrome: qHTS; conditions: gsp mutant cells, cAMP HTRF, 30 min; series mostly up to 76.9 µM; activation (cAMP increase): at the top concentration; further: nearly all actives have a fitted effect of over 60% in size;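 on activation (cAMP increase): phosphodiesterase inhibitor Ro 20-1724 added with compounds to block cAMP breakdown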
From the text: McCune-Albright syndrome (MAS) is a rare disease caused by somatic mutations in Gsgsp), a widely expressed protein central in signal transduction from G-coupled protein receptors (GPCRs). The disease symptoms are diverse, owing to the fact that the patients are mosaics with varying degrees of tissue involvement. Greater than 90% of the mutations in Gs in MAS occur at the R201 position and are equally divided between R201H and R201C. The R201 residue is central in the intrinsic GTPase activity of Gs and the H and C mutations lead to loss of, or impairment of, the GTPase activity. The intrinsic GTPase activity is necessary to terminate the interaction between Gs and adenylate cyclase, and to terminate the cAMP-mediated signaling of the given GPCR pathway. Thus, these activating mutations lead to ligand-independent activation of GPCR pathways. The tissue phenotype is determined by the role of Gs in the function of a given cell, and excess Gs/cAMP signaling in that cell. For example, pituitary somatotrophs overproduce growth hormone in a growth hormone releasing hormone-independent fashion, and gigantism/acromegaly ensues. Skeletal stem cells in the bone marrow behave as if they are under constant parathyroid hormone stimulation and fail to differentiate into osteoblasts and osteocytes, and proliferate as immature osteogenic cells and lead to the marrow fibrosis of fibrous dysplasia of bone. The goal of this project is to identify molecules with stimulatory activity at gsp mutations that will not only allow for in-depth study of the underlying molecular and cellular pathophysiology, but also serve as compounds from which drugs to treat FD/MAS can be developed NIH Chemical Genomics Center [NCGC] NIH Molecular Libraries Probe Centers Network [MLPCN] MLPCN Grant: IRP-FT-DE-2011-01 Assay Submitter (PI): Michael Collins, NIDCR
1.#Seed 2000 cells/well in 6 ul DMEM 10% FBS, 1% Pen/Strep, 0.5 mg/ml G418 2.#Incubate 16-24 hr at 37C, 5% CO2, 95% humidity 3.#Aspirate leaving 1 ul residual volume 4.#Dispense 5 ul/well DPBS + 1 mM CaCl2, 0.5 mM MgCl2, 0.05% BSA, 0.005% Tween 20 5.#Aspirate leaving 2 ul residual volume 6.#Dispense 23 nl/well compounds in DMSO 7.#Dispense 1 ul/well 300 uM Ro-20174 in DMEM 10% FBS 8.#Incubate 30 min at 37C, 5% CO2, 95% humidity 9.#Dispense 1.5 ul/well HTRF reagent: cAMP-d2 in lysis buffer 10.#Dispense 1.5 ul/well HTRF reagent: anti-cAMP antibody-K in lysis buffer 11.#Incubate 30 min at room temperature 12.#Detect HTRF signal using EnVision plate reader
Potency means the concentration at half of the fitted maximal effect.

Activation (cAMP increase), inactive:
O=C1CCC(C(=O)OCC(=O)Nc2ccc(OC(F)F)cc2)=NN1 -74.6%
CC1C(C)N(C(=O)CCl)c2ccccc2N1C(=O)CCl (centres undefined) -0.561% [at 15.4 µM]
COc1cc2nnn(-c3ccncc3)c2cc1OC -62.2%
Cc1ccc(-c2ccc(C3=CC(=O)CC(C)(C)C3=O)cc2)cc1 -42%
O=C(COC(=O)Cc1ccc(Cl)cc1Cl)NCc1ccco1 -9.6%
COc1cccc(-n2cc(C(=O)O)c3ccccc3c2=O)c1 0.885%
C[C@H]1NS(=O)(=O)c2cc(Cl)ccc2O[C@@H]1c1ccccc1 -56.1%
COc1ccccc1C(=O)NC(=S)Nc1ccc(N2CCOCC2)cc1 -479%
Cc1ccc2cccc([N+](=O)[O-])c2n1 -22.1%
COc1ccc(C(C)(C)C)cc1NC(=O)CN(C)C1=NS(=O)(=O)c2ccccc21 -29.4%
O=NN(CCCl)C(=O)NCCc1cccc[n+]1[O-] -40.6%
O=C(NCCN1CCOCC1)c1ccc2c(c1)N(Cc1cccc(Cl)c1)C(=O)c1ccccc1S2(=O)=O -3.41%
Cc1csc(SCC(=O)Nc2ccc(C)c(S(=O)(=O)N(C)C)c2)n1 -20.6%
CCc1noc(C)c1C(=O)OCC(=O)c1ccc(NC(=O)CC(C)C)cc1 -39.5%
O=C1OCCC1=COCCCCOC=C1CCOC1=O -17.1%
CC1(c2cccc(N)c2)OCCO1 6.78%
COc1cc2ccc(C(C)=O)c(O)c2cc1OC 15.1%
COc1cccc(NC(=O)CN(C)C(=O)c2cc(Cl)nc3ccccc23)c1 -159%
O=C(NN=Cc1ccc2c(c1)CCC2)c1ccccc1O 5.61%
CC(=NNC(N)=O)C1CC2CCC1CC2 (centres undefined) 23.2%
CC(Sc1ccccc1F)C(=O)Nc1cccc(S(=O)(=O)N2CCOCC2)c1 (centres undefined) 14.1%
CCOC(=O)c1cc(-c2sc(NC(=O)c3ccccc3)nc2C)n(CCO)n1 -34%
COc1cc(C)c(CN2CCN(C(=O)CCC(=O)c3ccc(C)s3)CC2)cc1OC -203%
O=C(Nc1ccc(S(=O)(=O)Nc2ncccn2)cc1)c1cncc(Br)c1 -25.9%
COc1ccc(CN2C(=O)C(CC(=O)NCCN3CCOCC3)CC(C(=O)N(C(C)C)C(C)C)=C2C)cc1 (centres undefined) 15.2%
CC1=C(C(=O)N(C)C)CC(CC(=O)NCCN2CCOCC2)C(=O)N1Cc1ccccc1 (centres undefined) -32.8%
Cc1ccc(C(=O)N2CCCc3ccccc32)c(Cl)c1 5.11%
Cc1cccc(C(=O)NC2CCN(CC(=O)Nc3cccc(Cl)c3)CC2)c1 -42.7%
COc1cccc(OCC(=O)NCCS(=O)(=O)N2CCN(c3ccccc3)CC2)c1 -6.99%
CCOc1cc(/C=N/NC(=O)c2c(C)nc3ccc(Cl)cn23)ccc1O -9.2%
C[C@@H]1CN([C@@H](C)CO)C(=O)c2cc(Br)cnc2O[C@H]1CN(C)Cc1ccc(-c2ccccc2)cc1 -22.2%
Cc1ccc(-c2ccc(CN3C(C)C(=O)N(Cc4cn(CCC5OCCCO5)nn4)CCS3(=O)=O)cc2)cc1 (centres undefined) -4.97%
COc1ccc(CN2C(=O)C(CC(=O)NCCCCc3ccccc3)CC(C(=O)N3CCOCC3)=C2C)cc1 (centres undefined) -2.99%
CC1(c2cccc(Br)c2)NC(=O)N(CC(=O)NCCC2=CCCCC2)C1=O (centres undefined) -35.7%
C[C@H]1Cn2cnc(C(=O)N[C@@H](Cc3c[nH]c4ccccc34)C(=O)OC(C)(C)C)c2C(=O)N1 -4.83%
O=S1(=O)CCN(C2CCCCCCCCCCC2)CC1 -79.5%
CNc1nc(-c2ccccc2)cc(-c2ccccc2)n1 -29%
Cc1ccc(S(=O)(=O)N2C[C@H]3n4c(=O)ccc(=O)n4C[C@H](OC(=O)NC4CCCC4)[C@@]3(O)C2)cc1 14.3%
Cc1ccc(Cc2c(-c3ccc(C)cc3)nc3c4ccccc4ccn23)cc1 -39.7%
CSc1ncccc1C(=O)N1CCCC(Nc2ccc(F)c(F)c2)C1 (centres undefined) 16.5%
N#CCCC(C#N)(c1cccnc1)N1CCOCC1 (centres undefined) 5.47%
CN(c1ccccc1)S(=O)(=O)c1ccc(C(=O)NCc2cccnc2)cc1 -7.68%
O=C(Cc1ccc([N+](=O)[O-])cc1)NCCS(=O)(=O)N1CCN(c2ccccc2)CC1 -24.3%
CC1=C(C(=O)Nc2cccc(C(=O)NCC(C)c3ccccc3)c2)SCCO1 (centres undefined) 10.4%
CCCc1nc(SCC(=O)N2CCCC2)c2c(=O)n(C)c(=O)n(C)c2n1 26%
Cn1c(=O)c2c(ncn2CC(=O)N/N=C/c2cn[nH]c2-c2ccc(F)cc2)n(C)c1=O 54.2% [at 15.4 µM]
CC(Sc1cccc[n+]1[O-])C(=O)Nc1cccc(S(=O)(=O)N2CCOCC2)c1 (centres undefined) 27.2% [at 15.4 µM]
Cc1ccc(NC(=O)Cn2sc3ccccc3c2=O)cc1 3.51%
C=CCn1c2ccccc2c2nnc(SC(CC)C(=O)Nc3nc(C)c(C(=O)OCC)s3)nc21 (centres undefined) -52.6%
COc1ccc2c(c1)CCCO[C@]21O[C@H](CCO)C[C@H](O)[C@H]1O -64.1%
O=C(NCc1ccccc1)C1CNCC(C(=O)NCc2ccccc2)C1 (centres undefined) 4.24%
COc1ccc(-c2c3c(=O)n(C)c(=O)n(C)c3cn2NC(C)=O)cc1 3.24%
Cc1onc(-c2ccccc2)c1-c1nnc(COC(=O)c2ccc(N(C)C)cc2)o1 -1.6%
COCCn1c(SCC(=O)Nc2ccc(F)cc2F)nc2c(c1=O)SCC2 -23.6%
Cc1ccc(S(=O)(=O)N(CCc2ccccc2)c2ccc3c(c2)C2CC3CCN2C(=O)OCc2ccccc2)cc1 (centres undefined) -3.98%
CCOC(=O)C(=Cc1ccccc1)C(=O)c1ccccc1 -32.4%
COc1ccc(C(=O)NC2=NCCS2)c(OC)c1 -28.3%
CC1=C(C(=O)N2CCOCC2)CC(CC(=O)NCCN2CCOCC2)C(=O)N1CCC1=CCCCC1 (centres undefined) -40.6%
O=C(COC(=O)/C=C/c1ccc(Cl)cc1)NC1CCS(=O)(=O)C1 (centres undefined) 7.94%
O=C(N=C1SC2CS(=O)(=O)CC2N1Cc1ccccc1)c1ccccc1 (centres undefined) -12.8%
OCCC1CN(Cc2ccc3nsnc3c2)CCN1C1CCCC1 (centres undefined) 49.4%
Cc1cc(Cl)ccc1C(=O)C1CCCN(C(=O)c2ccc3c(c2)OCO3)C1 (centres undefined) 0.924%
O=C(c1ncn2c1c(=O)[nH]c1ccccc12)N1CCc2ccccc2C1 -20.5%
O=C(NCCS(=O)(=O)N1CCN(c2ccccc2)CC1)c1cc(=O)c2ccccc2o1 -23.3%
CC1(C)CC(=O)C=C(c2ccc(COC(=O)c3cc(F)cc(F)c3)cc2)C1=O -119%
CCOC(=O)c1c(C)[nH]c(C)c1C(=O)COC(=O)/C=C/c1cccc([N+](=O)[O-])c1 -66.3%
O=C(O)C1=C(C(=O)O)C2CCC1C2 13.7%
COc1ccc(CN2C[C@H]3CON(C)[C@H]3C[C@H]2c2ccc(-c3cccc(F)c3)cc2)cc1 -69.9%
Cn1c(=O)c2cn(-c3cccc4ccccc34)cc2n(C)c1=O -9.96% [at 15.4 µM]
CCCCCCNC(=O)O[C@H]1CN(C(=O)OC(C)C)N(C(=O)OC(C)C)[C@@H]2CN(S(=O)(=O)c3ccc(C)cc3)C[C@]12O 0.103%
COc1ccc(OC)c(C(=O)NC2CCCc3c2cnn3-c2cc(C)cc(C)c2)c1 (centres undefined) -55.3%
Cc1cc(C)c2c(=O)n3c(nc2c1)C(CC(C)C)NC(=O)c1cc2ccccc2cc1-3 (centres undefined) 4.39%
O=C1CCC(=O)N1CCC(=O)N(C(=O)NC1CCCCC1)C1CCCCC1 9.55%
CCN(CC)C(=O)C1=C(C)N(Cc2ccccc2)C(=O)C(CC(=O)NC(c2ccccc2)c2ccccc2)C1 (centres undefined) -6.51%
CCCCN(C(C)=O)c1ccc2c(c1)C1CC2CCN1Cc1ccccc1 (centres undefined) 12.9%
COCOCCn1cc(CN2CCS(=O)(=O)N(Cc3ccc(-c4ccc(OC)cc4)cc3)C(CC(C)C)C2=O)nn1 (centres undefined) -115%
COc1ccc(C2/C(=C(/O)c3ccc(OC(C)C)cc3)C(=O)C(=O)N2CCCN2CCOCC2)cc1 (centres undefined) -42.6%
CN(C)C(CNC(=O)c1cc(Br)c(Br)s1)c1ccco1 (centres undefined) -58.5%
COc1cccc(/C=C2\SC(=S)N(CCCC(=O)N3CCOCC3)C2=O)c1 -22.2%
COc1ccc(Cl)cc1NC(=O)CN(C)C(=O)c1cn(-c2ccccc2)nc1-c1cccs1 4.43%
Cc1ccc(C(=O)N[C@H](C(=O)N2CCN(c3ncccn3)CC2)C(C)C)cc1 -12.3%
Cc1ccc(NC(=O)COC(=O)CN2CCSC2=O)cc1F -20.3%
CC(=O)Nc1ccc(C=Cc2ccc([N+](=O)[O-])cc2)cc1 -3.38%
CC(C)n1ncc2c(C(=O)N3CCN(Cc4cccs4)CC3)cc(C3CC3)nc21 7.9%
O=C(COC(=O)c1cncc(Br)c1)Nc1ccc(S(=O)(=O)N2CCOCC2)cc1 -52.8%

Potency, active:
Cc1cccn2c(=O)c3cc(C#N)c(=O)n(CCCN4CCOCC4)c3nc12 20 µM
CN(C(=O)COC(=O)Cn1cnc2c1c(=O)n(C)c(=O)n2C)C1(C#N)CCCCC1 28.2 µM
COC(=O)C(C)Sc1ccc2nnc(-c3cccc(F)c3)n2n1 (centres undefined) 10 µM
CS(=O)(=O)c1sc2nc(-c3ccccc3)cc(-c3ccccc3)c2c1N 7.08 µM
O=C(O)Cc1sc(-c2ccccc2)nc1-c1cccs1 12.6 µM
O=C1C(=O)N(CCN2CCOCC2)C(c2cccc(Cl)c2)/C1=C(/O)c1ccc2c(c1)OCO2 (centres undefined) 12.6 µM
COc1cccc(-n2c(=S)[nH]c3c(oc4ccccc43)c2=O)c1 15.8 µM
O=C(NC(=S)Nc1ccccc1C(=O)O)c1ccc(-c2ccc(Br)cc2)o1 14.1 µM
CCOc1ncccc1C(=O)Nc1ccc(S(=O)(=O)Nc2nc(C)cc(C)n2)cc1 10 µM
